For 69 compounds, INHIBITION results are on record in ChEMBL document CHEMBL4513216, “Probing the Open Global Health Chemical Diversity Library for Multistage-Active Starting Points for Next-Generation Antimalarials” (ACS Infect Dis, 2020).

The whole screen tested about 69,000 compounds, of which about 8,600 (12%) showed an effect of 50% or more. This is one part of a sample in which strong results are shown more often than they occur.

For the assay, the system named is Plasmodium berghei. The assay can be described thus: Screen against P. berghei liver stage (PbLuc), transformed with Luciferase, at 10uM. Type of assay: functional, HepG2. To be noted: tested at 10 uM.
For `CC(=O)N1CCCN(C(=O)CCc2c(C)nc3ccnn3c2C)CC1`, the INHIBITION turned out to be 10%.

As for `CC(=O)N1CCC2(CC1)CNc1ccc(F)cc12`, the INHIBITION came out at 36.2%.

For `O=C(Nc1ccccc1)c1ccc2c(c1)C1(CCCCC1)CN2`, the INHIBITION amounted to 90.1%.

With `CN(C)C(=O)N1CCC2(CC1)CNc1ccc(F)cc12`, the INHIBITION is reported as 49.1%.

For `O=C(Nc1ccccc1)C1=NOC2(CCCNC2)C1` (centres undefined), the INHIBITION is -4.02%.

For `CNC(=O)N1CCC2(CC1)CNc1ccc(F)cc12`, the INHIBITION stood at 10.5%.

Consider `CC(=O)c1ccc(NC(=O)c2ccc3c(c2)C2(CCCCC2)CN3)cc1`, for which the INHIBITION was 64.7%.

As for `CCOCC1CN(S(=O)(=O)c2ccccc2)Cc2nccn2C1` (centres undefined), the INHIBITION came to 34%.

Take `COC(C)(C)C(=O)N1CCC(c2cc(CN(C)C)n(C)n2)CC1`: the INHIBITION is given as -42.1%.

Regarding `CC(=O)N1CCN(C(=O)C(C)OCC(F)(F)F)CC1` (centres undefined), the INHIBITION is listed as -22.8%.

As to `CN(CC(N)=O)C(=O)c1cc(Cl)c(Cl)n1C`, the INHIBITION is on record as 8.4%.

Regarding `CC(C)Cc1noc(CN2CCN(C(=O)c3cccs3)CC2)n1`, the INHIBITION amounted to 0.891%.

As for `Cc1ccc(C(=O)NC2CCN(Cc3nc(CC(C)C)no3)CC2)s1`, the INHIBITION is 18.6%.

In the case of `Cc1ccc(C(=O)NC2CCN(Cc3noc(C(C)C)n3)CC2)s1`, the INHIBITION was 7.44%.

With `CC(C)Cc1noc(CN2CCC(NC(=O)c3cccs3)CC2)n1`, the INHIBITION amounted to 53.5%.

Take `Cc1ccc(C(=O)NC2CCN(Cc3noc(CC(C)C)n3)CC2)s1`: the INHIBITION came to 71.8%.

Take `CC(C)Cc1nc(CN2CCC(NC(=O)c3cccs3)CC2)no1`: the INHIBITION came to 24.2%.

Regarding `CCOc1ccnc(N2CCCN(C(=O)c3cc[nH]c3C)CC2)n1`, the INHIBITION is -7.31%.

As to `COc1ccccc1-c1ccc(NCc2cn3c(n2)SCC3)nn1`, the INHIBITION was determined as 9%.

For the compound `CCc1c(C)nc2n(c1=O)CC(C(=O)Nc1ccccc1C)CS2` (centres undefined), the INHIBITION is given as 42.4%.

Take `CC(C)CCCNC(=O)Nc1ccc(C(N)=O)c(Cl)c1`: the INHIBITION is on record as -49.5%.

Consider `CCOc1no[n+]([O-])c1-c1ccccc1`, for which the INHIBITION is 36.9%.

As for `COc1no[n+]([O-])c1-c1ccccc1`, the INHIBITION turned out to be 63.5%.

On to `CN(C)c1no[n+]([O-])c1-c1ccccc1`, for which the INHIBITION was -3.19%.

`O=C1CN(c2ccc(CNC(=O)NCC3CCOC3)cc2)CCN1` (centres undefined): the INHIBITION is 0.411%.

As to `O=C([C@H]1C[C@H]2CN(c3ncc(F)cn3)C[C@@H]1O2)N1CCCC1`, the INHIBITION was 41.2%.

`CCCS(=O)(=O)N1Cc2nccn2CC(Cn2cncn2)C1` (centres undefined): the INHIBITION came to -23.1%.

On to `CCN1CCN(C(=O)NCc2cc[nH]n2)CC1`, for which the INHIBITION amounted to -29.7%.

Consider `Cn1c(=O)n(C)c2cc(NS(=O)(=O)Cc3cccc(F)c3)ccc21`, for which the INHIBITION was determined as 18.6%.

Regarding `CC(C)c1nc(C2CCCN(C(=O)CCCn3ccnc3)C2)no1` (centres undefined), the INHIBITION stood at -19.4%.

`COC(=O)c1ccc(CNCc2cn(C)nc2C)cc1`: the INHIBITION worked out at 70.8%.

Turning to `CC(C)(C)c1nc(CC(=O)Nc2cnccc2O)cs1`, the INHIBITION came out at 52.5%.

For `CCC(C)[C@H](NC(=O)c1ccc(F)cc1-n1cnnn1)C(=O)OC` (some centres undefined), the INHIBITION stood at 51.3%.

Take `CCC(CC)C(O)CNC(=O)Nc1cccc(-c2nccn2C)c1` (centres undefined): the INHIBITION was found to be 50.8%.

Turning to `CN(C)[C@@H]1CCN(C(=O)c2ccsc2)[C@H]1Cc1cccnc1`, the INHIBITION was 38.1%.

Consider `Cc1nc(C)c(CN2CCOC(CNc3cccnn3)C2)s1` (centres undefined), for which the INHIBITION was determined as 41.5%.

For `COCC(=O)N(Cc1ccc2cc[nH]c2c1)C1CC1`, the INHIBITION is on record as 10.9%.

In the case of `Cc1cc(C)n(CC2CCCN2C(=O)c2ccc(N(C)C)nn2)n1` (centres undefined), the INHIBITION is given as 38.8%.

`CC[C@H](C)[C@@H](CO)NC(C)Cc1ccc(Cl)cc1` (some centres undefined): the INHIBITION amounted to 71.2%.

On to `COc1ccc(F)cc1C(=O)C1CCCN(Cc2ccc(C)s2)C1` (centres undefined), for which the INHIBITION was 43.9%.

As to `CCN(Cc1ccc(F)c(F)c1)Cc1nc2c(cnn2C)c(=O)[nH]1`, the INHIBITION is reported as -57.4%.

On to `CC(C)c1nc(C2CCCN(C(=O)CCn3cncn3)C2)no1` (centres undefined), for which the INHIBITION is 31.2%.

Consider `Cc1cnn(CC2CCCN2C(=O)c2ccc3c(c2)nnn3C)c1` (centres undefined), for which the INHIBITION was 23.2%.

For the compound `OC(CNCc1ccccc1C(F)(F)F)c1ccccc1` (centres undefined), the INHIBITION is reported as 1.98%.

Turning to `CCN(CC)C(=O)c1nc2c(s1)CCN(C(=O)Nc1ccccc1)CC2`, the INHIBITION came to 58.3%.

Consider `Cc1ccc(-c2nc(CNC3CCc4ncnn4C3)co2)cc1` (centres undefined), for which the INHIBITION is 12.7%.

Take `CN(C)C(=O)CN1CCC2(CCN(S(=O)(=O)C3CC3)CC2)C1=O`: the INHIBITION is recorded as 32.1%.

For `CC(C)NC(=O)C1CCN(c2snc3ccccc23)CC1`, the INHIBITION was -15.5%.

As for `O=C(c1sccc1C1CC1)N1CCCN(Cc2cscn2)CC1`, the INHIBITION amounted to -4.16%.

On to `COc1ccc(Cc2nnc(NC(=O)C3CC34CCC4)s2)cc1OC` (centres undefined), for which the INHIBITION worked out at 17.75%.

Take `Cc1noc(C2CCN(Cn3cc(Cl)cn3)CC2)n1`: the INHIBITION is listed as 37.9%.

`CCC(C(=O)Nc1ccc2nc(C)oc2c1)N1CCCC1=O` (centres undefined): the INHIBITION turned out to be 71.2%.

Consider `CN(CC(=O)N1CCC(COc2ccccc2)CC1)c1cnccn1`, for which the INHIBITION turned out to be -16.295%.

With `Cc1ccc(Oc2ncccc2CNC(=O)C2COC(=O)N2)c(F)c1F` (centres undefined), the INHIBITION is 12.9%.

With `NC(=O)CN1CCCC(C(=O)N2CCC(O)(c3ccccc3)CC2)C1` (centres undefined), the INHIBITION was 58.3%.

Consider `NC(=O)c1nc2c(s1)CCN(Cc1ccccc1)CC2`, for which the INHIBITION is listed as 12.1%.

As to `CC1CCN(CCNC(=O)C2CCN(C(=O)C3CC3)CC2)CC1`, the INHIBITION is listed as -8.23%.

On to `Fc1ccc(-c2noc3c2CN(CC2CC2)CC3)cc1F`, for which the INHIBITION is reported as 52.7%.

Take `Cc1cc(CN(Cc2ccccc2)C2CC2)on1`: the INHIBITION came to 33.7%.

Regarding `COC(=O)Cn1c(=O)[nH]c2cn(-c3ccc(C)cc3)c(=O)n21`, the INHIBITION is -1.04%.

As for `COCCCC1(C(=O)O)CCCN(Cc2cc3c(cc2C)OCCO3)C1` (centres undefined), the INHIBITION was -31.4%.

With `Cc1ncc(C(=O)N2CC[C@@]3(O)CCN(C(=O)N(C)C)C[C@H]3C2)cn1`, the INHIBITION is on record as 37.8%.

`O=C(c1ccc(S(=O)(=O)NCc2ccncc2)cc1)N1CCNCC1`: the INHIBITION amounted to 19.5%.

For `Cc1ncc2c(c1C(=O)O)CCN(c1ncc(F)cn1)C2`, the INHIBITION is 7.24%.

Consider `CN(C)CC1(O)CCN(C(=O)Cc2ccc(Cl)c(Cl)c2)C1` (centres undefined), for which the INHIBITION stood at 39.1%.

Turning to `CNS(=O)(=O)CC(=O)N1CCCc2cc(C(C)C)ccc21`, the INHIBITION is 39.7%.

For the compound `CN(C)c1ncnc2c1CCN(S(=O)(=O)c1cccc3nsnc13)C2`, the INHIBITION stood at 31.6%.

As for `CC(C)c1nccn1C1CCCN(C(=O)c2cn3cccnc3n2)C1` (centres undefined), the INHIBITION was determined as 1.78%.

As for `Cc1cc(C)n(CC2CN(CCOc3ccccc3C#N)CCO2)n1` (centres undefined), the INHIBITION was -10.6%.
